# Experimental data reported in PMC5540273 (PLoS ONE, 2017).
# Tested on: CAMK2D
# Conditions: concentration: 1 μM, replicates: in singlicate; n = 1
# 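Also: KINOMEscan kinase panel screen.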
row,SMILES,%Inh
1,CC(C)c1nc(-c2cccc(NS(=O)(=O)c3c(F)cccc3F)c2F)c(-c2ccnc(Nc3ccc(N4CCOCC4)nc3)n2)s1 [GSK2008607],3%
2,COCCOCCOc1cc2ncc3c4ccc(C#N)cc4[nH]c3c2cc1OC,87%
3,Fc1ccc(-c2ncn(C3CCNCC3)c2-c2ccnc(Oc3ccc(-c4ccccc4)cc3)n2)cc1 [SB-245391],14%
4,c1ccc(-c2cnc3nccnn23)cc1 [AH20685],0%
5,COc1cccc(-c2ccc3c(NC(=O)C4CC4)n[nH]c3n2)c1 [SB-710903],8%

# Tested on: CAMK2G
# Conditions: concentration: 1 μM, replicates: in singlicate; n = 1
row,SMILES,%Inh
1,COc1cccc(C(=O)Nc2cccc(Oc3ccc4nc(NC(=O)C5CC5)cn4n3)c2)c1,0%
2,Cl.Cl.NCC(NC(=O)c1cc(-c2ccccc2)c(-c2ccnc3[nH]ccc23)s1)c1ccccc1 (stereo not drawn) [GSK1321561],0%
3,CC(=O)Nc1nc2cnc(Nc3cc(NC(=O)c4cccc(C5(C#N)CC5)c4Cl)ccc3C)nc2s1,10%
4,COc1cccc(NC(=O)NC2CCN(c3ccnc(Nc4cc(OC)c(OC)c(OC)c4)n3)C2)c1 (stereo not drawn) [GSK1379763],38%
5,COc1cc2c(cc1OCCN1CCNCC1)ncc1c3ccc(C#N)cc3[nH]c21,79%
6,CSc1cccc2c(-c3ccncn3)c(-c3ccc(F)cc3)nn12 [GW514786],10%
7,Cn1cc(-c2ccc3c(c2)CCN3C(=O)Cc2cccc(Cl)c2)c2c(N)ncnc21 [GSK2606590],25%
8,CCS(=O)(=O)c1ccc(OC)c(Nc2nccc(-c3c(-c4cccc(NC(=O)c5c(F)cccc5F)c4)nn4ncccc34)n2)c1 [GSK326180],27%
9,CCn1c(-c2nonc2N)nc2c(C#CC(C)(C)O)ncc(OCCCCN)c21.O=C(O)C(F)(F)F.O=C(O)C(F)(F)F [GSK507274],19%
10,O=C(Nc1cccc(-c2nn3ccccc3c2-c2ccnc(Nc3cccc(C(F)(F)F)c3)n2)c1)c1c(F)cccc1F [GSK292658],0%
11,CN(c1ccc(NC(=O)Nc2cc(C(F)(F)F)ccc2F)cc1)c1ccnc(Nc2ccc(S(N)(=O)=O)cc2)n1 [GW809893],9%
12,COc1cc(Nc2ncc3c(C)nc(-c4cc5ccccc5[nH]4)n3n2)cc(OC)c1OC [GW869516],1%
13,Cc1ccc(C)c(NC(=O)NC2CCN(c3ccnc(Nc4ccc(F)cc4)n3)C2)c1 (stereo not drawn) [GSK1379720],4%
14,c1ccc(Oc2ccc(Nc3ccnc4cc(-c5ccc(CNCCN6CCOCC6)o5)ccc34)cc2)nc1 [GW567145],1%
15,COc1cc(Nc2nccc(-c3c(-c4cccc(NC(=O)c5c(F)cccc5F)c4)nn4ncccc34)n2)cc(OC)c1OC [GSK327238],19%
16,COc1cc(Nc2nccc(N3CCC(NC(=O)Nc4cccc(C(C)=O)c4)C3)n2)cc(OC)c1OC (stereo not drawn) [GSK1379753],0%
17,Cl.Cl.NCC(NCc1ccc(-c2ccnc3[nH]ccc23)s1)c1ccccc1 (stereo not drawn) [GSK1321565],19%
18,Oc1cc(Nc2ccnc3cc(I)ccc23)ccc1F [GW552771],0%
19,Cc1ccc(C(=O)Nc2ccc(Nc3ccnc4cc(-c5nccs5)ccc34)cc2O)cc1.Cl [GW494702],14%

row,SMILES,%Inh
1,C[C@@H]1CC[C@@H](C(=O)Nc2ccccc2)CN1c1cc(-c2ccc3c(N)n[nH]c3c2)nc(N)n1 [GSK2286062],18%
2,Nc1ncc(-c2cccnc2)c2scc(-c3ccc4c(c3)CCN4C(=O)Cc3ccccc3)c12 [GSK683281],37%
3,Cl.c1ccc(-c2ccc3c(Nc4ccc5[nH]ccc5c4)ccnc3c2)nc1 [GW440138],18%
4,CCn1c(-c2nonc2N)nc2c(C#CC(C)(C)O)nc(OC[C@H](N)c3ccccc3)cc21 [GSK943949],0%
5,Cn1cc(-c2ccc3c(c2)CCN3C(=O)Cc2cccc(F)c2)c2c(N)ncnc21 [GSK2603358],34%
6,O=C(Nc1cccc(-c2nn3ncccc3c2-c2ccnc(Nc3ccccc3)n2)c1)c1c(F)cccc1F [GSK198271],8%
7,COc1cc(Nc2nccc(-c3c(-c4cccc(NC(=O)c5c(F)cccc5F)c4)nn4ccccc34)n2)cc(OC)c1OC [GSK323521],40%
8,FC(F)(F)c1ccc(/C=C/c2cncnc2Nc2ccc3[nH]c(Cc4ccccc4)nc3c2)cc1 [GW709199],8%
9,CC(C)(C)c1ccc2nccc(Nc3cccc(O)c3)c2c1 [GW856795],0%
10,CCc1ccc(-c2ccc3c(c2)-c2c(cnn2C)S(=O)(=O)N3C)cc1,13%
11,COc1cccc(C2=C(Nc3ccc(Cl)c(C(=O)O)c3)C(=O)NC2=O)c1 [SB-390769],1%
12,NCCCC(NC(=O)c1cc(Br)c(-c2ccnc3[nH]ccc23)s1)c1ccccc1.O=C(O)C(F)(F)F.O=C(O)C(F)(F)F (stereo not drawn) [GSK1287544],10%
13,COC(=O)Nc1nc2ccc(Oc3ccc(NC(=O)Nc4cc(C(F)(F)F)ccc4F)cc3)cc2n1C.Cl [GW692089],3%
14,CC(C)c1nc(-c2cccc(NS(=O)(=O)c3c(F)cccc3F)c2F)c(-c2ccnc(Nc3ccc(N4CCOCC4)nc3)n2)s1 [GSK2008607],29%
15,COCCOCCOc1cc2ncc3c4ccc(C#N)cc4[nH]c3c2cc1OC,72%
16,Fc1ccc(-c2ncn(C3CCNCC3)c2-c2ccnc(Oc3ccc(-c4ccccc4)cc3)n2)cc1 [SB-245391],17%
17,c1ccc(-c2cnc3nccnn23)cc1 [AH20685],0%
18,COc1cccc(-c2ccc3c(NC(=O)C4CC4)n[nH]c3n2)c1 [SB-710903],9%
